The sample as a whole holds a higher share of hits than the screen did.
KDM5B inhibitor: Primary screen for KDM5B Histone Demethylases FDH-coupled qHTS | KDM5B demethylase, FDH-coupled NADH fluorescence (FDH is formaldehyde dehydrogenase) | Potency, µM (top dose mostly 57.7 µM), most hits filed as inhibitors | actives 2.6% (n = 220,000) | AID 1347165, 2019; active = well fitted inhibition curve with a large enough effect; also: 0% is about no effect; nearly all actives have a fitted effect of over 70% in size
Target sequence (Q9UGL1 whole entry, looked up): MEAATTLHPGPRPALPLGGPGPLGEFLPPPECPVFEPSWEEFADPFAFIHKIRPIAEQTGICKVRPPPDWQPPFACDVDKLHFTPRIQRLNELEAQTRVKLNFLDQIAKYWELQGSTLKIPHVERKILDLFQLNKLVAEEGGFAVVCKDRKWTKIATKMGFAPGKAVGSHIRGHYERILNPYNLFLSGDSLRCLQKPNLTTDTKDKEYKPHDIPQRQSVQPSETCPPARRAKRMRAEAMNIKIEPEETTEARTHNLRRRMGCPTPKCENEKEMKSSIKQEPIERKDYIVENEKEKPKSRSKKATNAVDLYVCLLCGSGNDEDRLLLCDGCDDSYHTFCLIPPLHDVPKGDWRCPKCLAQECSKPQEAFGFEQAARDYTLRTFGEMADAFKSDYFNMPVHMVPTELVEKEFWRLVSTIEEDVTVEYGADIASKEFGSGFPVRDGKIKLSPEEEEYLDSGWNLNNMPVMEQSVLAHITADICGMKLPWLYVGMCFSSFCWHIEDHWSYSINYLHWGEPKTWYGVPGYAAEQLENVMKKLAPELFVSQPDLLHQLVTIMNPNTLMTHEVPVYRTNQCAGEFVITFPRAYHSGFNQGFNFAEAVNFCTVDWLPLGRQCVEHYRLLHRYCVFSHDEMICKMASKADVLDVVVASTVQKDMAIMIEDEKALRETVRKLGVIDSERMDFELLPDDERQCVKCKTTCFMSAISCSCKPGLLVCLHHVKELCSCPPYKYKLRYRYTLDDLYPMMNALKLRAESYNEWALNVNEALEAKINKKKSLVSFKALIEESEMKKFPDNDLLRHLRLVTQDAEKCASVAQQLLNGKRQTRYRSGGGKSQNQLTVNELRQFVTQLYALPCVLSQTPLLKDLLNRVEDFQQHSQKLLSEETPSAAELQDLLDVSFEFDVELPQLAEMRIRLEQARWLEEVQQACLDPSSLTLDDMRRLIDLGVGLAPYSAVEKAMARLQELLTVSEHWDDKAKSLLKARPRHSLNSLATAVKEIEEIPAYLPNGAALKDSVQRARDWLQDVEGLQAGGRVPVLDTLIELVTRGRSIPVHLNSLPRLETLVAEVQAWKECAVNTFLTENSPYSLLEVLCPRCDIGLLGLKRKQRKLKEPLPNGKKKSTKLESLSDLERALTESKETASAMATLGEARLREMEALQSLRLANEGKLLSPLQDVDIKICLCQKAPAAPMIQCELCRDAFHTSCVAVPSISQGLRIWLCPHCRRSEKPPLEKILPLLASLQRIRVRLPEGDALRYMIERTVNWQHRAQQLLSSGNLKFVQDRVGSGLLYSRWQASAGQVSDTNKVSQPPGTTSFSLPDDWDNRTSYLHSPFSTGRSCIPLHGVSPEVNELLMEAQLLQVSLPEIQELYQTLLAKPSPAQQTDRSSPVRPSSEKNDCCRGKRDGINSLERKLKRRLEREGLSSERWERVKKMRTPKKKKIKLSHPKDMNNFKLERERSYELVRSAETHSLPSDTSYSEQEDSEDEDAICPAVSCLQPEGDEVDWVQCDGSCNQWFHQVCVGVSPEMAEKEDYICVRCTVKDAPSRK
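Compound dilutions met 200 nM (final) KDM5BΔAP for 10 min at room temperature before substrate addition. The substrate mix held 12.5 µM H3K4me3 with cofactors 25 µM α-ketoglutarate and 50 µM Fe²⁺. NADH signal gain over 30 min defined activity.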
* hit, by the source's call; i = inactive. Potency is read from the fitted curve at half-maximal effect.

SMILES	KDM5B inhibitor
CCN1c2ccccc2-c2nc(SCC(=O)Nc3ccc(C)c(Cl)c3)ncc2S1(=O)=O	i
COc1ccc(OC)c2sc(N(Cc3cccnc3)C(=O)c3ccco3)nc12	i
CC(=O)c1ccc(NS(=O)(=O)c2ccc3[nH]c4c(c3c2)CCCCCC4)cc1	i
COCCN(C(=O)CCC(=O)Nc1cc(C)on1)C(C(=O)NC(C)(C)C)c1cccc(OC)c1OC (stereo not given)	i
CN(C)S(=O)(=O)N1CCCC(CCc2cccc(F)c2)C1 (stereo not given)	i
CC(=O)N1Cc2ccccc2OC2(CCN(C(=O)c3ccnc(N)c3)CC2)C1	79µM*
COc1ncccc1-c1cc(-c2cccnc2)c2cncn2c1	35µM*
CCC(C)(C)C1CCC(NC(=S)NCCc2ccccc2)CC1 (stereo not given)	i
O=C(Nc1cc(C(F)(F)F)ccc1N1CCOCC1)C1CC1	i
CC(=O)Nc1cccc(-c2nc(-c3c(C)noc3C)cc3c2cc(-c2ccccc2)n3C)c1	35µM*
COc1ccc(-c2nc3c(C)cccc3cc2CN2CCC(O)CC2)cc1OC	i
Cn1cc([C@@H](NC(=O)c2cc(=O)n(-c3ccccc3)[nH]2)C2CC(O)C2)cn1 (stereo not given in full)	i
COc1ccc(C2(C(=O)N[C@@H]3CN(c4ncccn4)C[C@H]3CN(C)C)CC2)cc1	28µM*
COc1ccc(-c2ccc3c(n2)CN(Cc2csc(C)n2)C(=O)CO3)cc1F	35µM*
O=[N+]([O-])c1ccc(/C=C2/CCCC3C2=NN(c2ccc([N+](=O)[O-])cc2)C3c2ccc([N+](=O)[O-])cc2)cc1 (stereo not given)	i
N#Cc1ccc(S(=O)(=O)N2CCc3c(nc(-c4ccc(F)cc4)[nH]c3=O)C2)cc1	i
COCCNC(=O)C[C@@H]1C[C@@H](C(C)C)[C@H](CNC(=O)C2CC2)C=C1C	35µM*
CCn1cc(CN(C)CCc2c(C)nn(C)c2C)ccc1=O	i
CCOCCn1c(SCc2ccc(Cl)cc2)nc2c1c(=O)[nH]c(=O)n2C	i
COc1cc(OC)cc(C(=O)N2CCC(n3cc(-c4nc(C(C)C)no4)nn3)CC2)c1	i
Cn1nc2n(c1=O)CCC(NS(=O)(=O)c1cccc3cccnc13)CC2 (stereo not given)	i
CC(C)CNS(=O)(=O)c1cc(C(=O)OCC(=O)N2CCOCC2)c(Cl)cc1Cl	i
COc1ccc([S+](=O)([O-])c2nnn3c2nc(N2CCC(F)CC2)c2ccccc23)cc1	79µM*
CC(C)C[C@@H]1N[C@H](C(=O)N2CCOCC2)Cc2cn(Cc3cccnc3)c3cccc1c23	i
Nc1cc(S(=O)(=O)N2CCOCC2)ccc1N1CCOCC1	i
SMILES	KDM5B inhibitor
O=C(NC1CCCC1)c1ccc2nnc(-c3cncc(Cl)c3)n2c1	100µM*
NC(=O)C1CCN(C(=O)C(=O)NCCNC(=O)c2cc3ccccc3[nH]2)CC1	i
O=C(CN1C(=O)NC2(CCc3ccccc32)C1=O)Nc1ccccc1Cl (stereo not given)	i
COc1cccc(-c2cc3c(=O)n(CCNC(=O)c4ccccc4)ccn3n2)c1	i
CCCCCC1CCC(c2ccc(C(=O)Oc3cccnc3)cc2)CC1 (stereo not given)	i
Brc1ccc(-c2ccc(-c3nnc(-c4ccco4)o3)o2)cc1	i
COc1ccc(S(=O)(=O)NCC(=O)O)cc1F	i
O=C(CCNc1c(-c2cccc(F)c2)nc2cnccn12)NCc1ccccc1F	28µM*
Cc1cccc(OCC(=O)N[C@@H]2CCOC[C@H]2OCc2cscn2)c1C	i
C=CCn1cc2c3c(cccc31)[C@H](CC(C)C)N[C@H](C(=O)N1CCOCC1)C2	32µM*
CN1C[C@H](O)C[C@H]1c1nnc2n1CCN(Cc1ccc(C(F)(F)F)cc1)C2	i
Cc1cccc(-c2ccc3c(c2)C(=O)N2CC[C@H](NC(=O)C4CCCC4)[C@H]2C(=O)N3)c1C	i
O[C@@H]1C[C@@H](c2nnc3n2CCN(Cc2ccc(F)c(F)c2)C3)N(Cc2ccccc2)C1	i
Cc1cc(CNC(=O)C2CC(=O)N(C(C)(C)C)C2)n(C)n1 (stereo not given)	i
CC1CCN(C(=O)[C@H]2CCC[C@H]2NC(=O)c2ccncc2)CC1	i
O=C(CCC[C@H]1NC[C@@H]2C[C@H]1CN(Cc1ccccc1)C2)NC1CCN(Cc2ccccc2)CC1	i
CCOc1ccc(CNC(=O)Cn2c(=O)c3cccn3c3ccccc32)cc1	i
Cc1cc(CN2CCC3(CC2)CN(c2ncccn2)CC3CO)n(C)n1 (stereo not given)	32µM*
Nc1ccc(Cl)c[n+]1Cc1cccc2cccnc12	i
Cc1cc2c(-c3ccc(CO)cc3)nc(-c3c(C)noc3C)cc2[nH]1	i
OCC1CN(c2ncccn2)CC12CCN(Cc1ccco1)CC2 (stereo not given)	28µM*
COc1ccc(CNC(=O)c2cnc3cc(C)ccn3c2=O)cc1	i
COC(=O)c1cccc(C(=O)OC)c1Cl	i
COC(=O)c1ccc(/C=C/C(=O)c2ccc(C)o2)cc1	i
Cc1cccc(NC(=O)C2CCCN(S(=O)(=O)Cc3ccc(F)cc3)C2)c1C (stereo not given)	i
SMILES	KDM5B inhibitor
O=C(c1ccc(F)cc1)N1CCC2(CC1)CC(N(Cc1ccc(F)cc1)C1CC1)CCO2 (stereo not given)	i
O=C(Nc1cnc(-c2ccccc2)nc1)c1ccccc1	i
Nc1nc2c(s1)C(c1ccc(F)cc1F)CC(=O)N2 (stereo not given)	32µM*
COc1cc(OC)c(/C=N/O)cc1Br	i
C[S+](=O)([O-])c1ccc(-c2nc(C(=O)NC3CC3)n3ccccc23)cc1	i
O=C(Cc1cccc(Cl)c1)N1CCCN(c2nc3ncccc3o2)CC1	i
C#CCNC(=O)c1cc(-c2ccccc2OC)c2cnn(C)c2n1	89µM*
O=C(CN(CC1CCOC1)C1CC1)NCc1cccs1 (stereo not given)	i
CCCCN(CCCNC(=O)c1cc(Nc2ccc(OC)cc2)nc2ccccc12)Cc1ccccc1	i
O=c1ccc(S(=O)(=O)N2CCCC2)cn1Cc1ncc(-c2ccc(Cl)cc2)o1	i
CO[C@H]1COCCN(C(=O)c2cc(C)nn2C)C1	i
c1ccc(-c2ccc(CNCC3CCCO3)o2)cc1 (stereo not given)	i
COc1ccccc1-c1[nH]nc2ncc(C(=O)N3CCC(c4ccccc4)CC3)nc12	i
COc1cccc(C(=O)N2CCC3(CC2)CN(c2ccncn2)CC3CO)c1C (stereo not given)	i
COc1cccc(NS(=O)(=O)c2cc(-c3cnc(C)o3)ccc2C)c1	i
CNC(=O)[C@@H]1CN(C(=O)c2cc3cc(OC)ccc3[nH]2)C[C@H]1CO	22µM*
COc1ccc(Nc2ncc(-c3ccccc3OC)c3c2OCC3)cc1	35µM*
Cc1ccc(C2=NC3(CCN(C(=O)Cc4ccc(F)cc4)CC3)ON2)cc1	i
O=C(c1ccc(C(F)(F)F)cc1)N1CCC2(CC1)CC(O)CCO2 (stereo not given)	i
